Compounds without any hit were thinned out: in the full panel of roughly 83,000, 20% have a hit.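 In brief: 96-well plates, 48 h treatment, single concentration, percent growth endpoint.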 Active and inactive are the calls of the source.

The subject of the experiment is OVCAR-5 ovarian. As to the kind of experiment: NCI-60 one-dose screen, 48 h (100 = growth as untreated, 0 = no growth, -100 = all killed). The following applies: 10 µM unless noted. As for the experimental part: Growth inhibition of the OVCAR-5 human tumor cell line is measured as a screen for anti-cancer activity. Cells are grown in 96 well plates and exposed to the test compound for 48 hours. Compounds are tested at a single concentration, which is 10^-5 M for most compounds. The reported endpoint is percent growth (GI% or GIPRCNT), where numbers from 0 - 100% represent growth inhibition, and numbers from -100% - 0 represent cell death. For example, a value of 40 represents 60% growth inhibition. A value of 0 means no net growth occurred over the course of the experiment. A value of -40 indicates 40% of cells at the beginning of the experiment died by the end of the experiment. A value of -100 means all cells are dead at the end of the experiment.
NCI-60 Human Tumor Cell Lines Screen was performed using the standard one-dose NCI protocol, which is described in more detail at https://dtp.cancer.gov/discovery_development/nci-60/default.htm.
Compounds with GIPRCNT values below 10 were considered active. Activity score was based on GIPRCNT using the following formula: […]
Score is 0 for GIPRCNT values of 100 or above, 50 for GIPRCNT values of 0, and 100 for GIPRCNT values of -100.
Regarding `CCn1c(CN2CCN(Cc3ccccc3)CC2)nc2cc(NC(=O)c3cccs3)ccc21`, the growth is 4.74% (active).

Take `C=CCn1c(C)nc2cc(Nc3nc(N4CCOCC4)nc4nc[nH]c34)ccc21`: the growth was 74.1% (inactive).

Turning to `CCCc1cc2c(cc1CN(Cc1cc3c(cc1CCC)OCO3)C(=N)OCC)OCO2`, the growth is 98.9% (inactive).

As for `COc1ccc(-c2nsc3c2NC(=O)CC3c2ccc3c(c2)OCO3)cc1` (stereo not given), the growth is 48.6% (inactive).

Turning to `O=[N+]([O-])c1ccccc1CN1CCCCC1`, the growth is 102% (inactive).

For `Oc1ccc(-c2cnc(-c3ccccc3)[nH]2)c(O)c1`, the growth was 116% (inactive).

Regarding `CCCN(CCC)CC(O)COc1ccccc1C(=O)Nc1ccccc1` (stereo not given), the growth was 115% (inactive).

`COc1ccc(Nc2ncccc2C(=O)NCc2cn(Cc3cc(OC)cc(OC)c3)nn2)cc1`: the growth was 106% (inactive).

As for `CCN(CC)CCC(CNc1ccnc2cc(Cl)ccc12)c1ccc(O)cc1` (stereo not given), the growth was 103% (inactive).

Consider `COc1ccc(-c2oc(=O)ccc2-c2cc(OC)c(OC)c(OC)c2)cc1F`, for which the growth was 69.2% (inactive).

For `O=C(NC1CC1)c1ccc(-c2nc3ccc4[nH]ncc4c3c3c2CCCC3)cc1`, the growth was 75.2% (inactive).

Turning to `FC1(F)CCN(Cc2c[nH]c3cc(Cl)ccc23)C[C@H]1CCc1ccccc1`, the growth is 80.5% (inactive).

Take `CCCCN(CCCC)CCC(=O)c1ccc(OC)c2ccccc12`: the growth was 102% (inactive).

In the case of `COc1cc2nccc(Oc3ccc(NC(=O)C4(C(=O)Nc5ccc(F)cc5)CC4)cc3)c2cc1O`, the growth is 80.8% (inactive).

Regarding `Cn1c(=O)c2[nH]c(Cc3ccc4c(c3)OCO4)nc2n(C)c1=O`, the growth was 90.5% (inactive).

Turning to `O=C1OC(c2ccc(-c3ccccc3)cc2)=C/C1=C/c1c(Cl)cccc1Cl`, the growth was 91.7% (inactive).

With `CCCCCCCCCCCCCCCCS(=O)(=O)Nc1cc(C(=O)NN)cc(C(=O)NN)c1`, the growth is 68.3% (inactive).

`COc1cc(Nc2ccnc3ccc(Br)cc23)cc(OC)c1OC`: the growth is 51.6% (inactive).

Regarding `Cc1cc(O)ccc1C1=NN(c2ccc(S(N)(=O)=O)cc2)C(=O)CC1`, the growth was 93% (inactive).

Consider `O=C(Nc1ccccc1)C(CCCCN1C(=O)c2ccccc2C1=O)N1C(=O)c2ccccc2C1=O` (stereo not given), for which the growth is 103% (inactive).

On to `CC(C)c1ccc(Cn2ccc3c4c(N)nc(NC5CC5)nc4ccc32)cc1`, for which the growth is -85.9% (active).

As to `C#CC[C@@H]1C[C@]2(C)[C@H]3CC[C@@H]4[C@H]5C(C(=C)C)CC[C@]5(C(=O)NCCCN5CCN(CCCN)CC5)CC[C@@]4(C)[C@]3(C)CC[C@H]2C(C)(C)[C@H]1OC(C)=O` (stereo not given in full), the growth was -61.3% (active).

Consider `Cc1cc(C)c2c(n1)sc1c(Nc3ccc(OCc4ccccc4)cc3)ncnc12`, for which the growth was 109% (inactive).

Consider `NC(N)=N/N=C\c1cccc(OCc2ccccc2)c1`, for which the growth is 85.3% (inactive).

As to `COc1ccc2[nH]c(C(=O)OCc3ccc4cccc(O)c4n3)cc2c1`, the growth was -66.6% (active).

For `COc1cc(-c2nc(-c3nc4cc(C(=O)c5ccccc5)ccc4[nH]3)cc3c2[nH]c2ccccc23)cc(OC)c1OC`, the growth is 103% (inactive).

On to `CCOC(=O)c1sc2nc(-c3cc4ccccc4o3)cc(-c3ccc(Cl)cc3)c2c1N`, for which the growth is 112% (inactive).

Regarding `CC(C)(C)c1ccc(Cn2c(-c3nonc3N)nc3ccccc32)cc1`, the growth was 99.2% (inactive).

Take `C1=C\CCCCN2CC[C@H]3[C@H](CCCC/C=C\CCCN4C[C@@H](CCCCC/1)C[C@@H]3C4)C2`: the growth was 87.6% (inactive).

Regarding `C=C(C)C1CCC2(C(=O)O)CCC3(C)C(CCC4C5(C)CCC(O)C(C)(C)C5CCC43C)C12` (stereo not given), the growth was -87.3% (active).

In the case of `CCN(C)CCCOc1ccc(/C(=C(\C)Cc2cccc(OC)c2)c2ccc(OC(C)=O)cc2)cc1`, the growth was 99.6% (inactive).

Turning to `CN1CCN(c2ccc(N3Cc4ccccc4OC4=C3C(=O)c3c(O)ccc(O)c3C4=O)cn2)CC1`, the growth was -32.5% (active).

For the compound `Oc1[nH]c2ccc(Cl)cc2c1/C=c1/ccc2c(c1)N=C(c1ccc(F)cc1)N=2`, the growth is 103% (inactive).

Regarding `CCOC(=O)C1=C(C)NC(SCc2nnc(-c3ccc(Cl)cc3)o2)=NC1c1ccc(Cl)cc1` (stereo not given), the growth was 89.6% (inactive).

On to `CC(=O)c1cccc(Nc2ncnc3ccc(NC(=O)c4ccco4)cc23)c1`, for which the growth is 90.4% (inactive).

For the compound `COC(=O)/C=C/c1cc(OC(C)=O)c2c(c1)[C@@H](C(=O)OC)[C@H](c1ccc(OC(C)=O)c(OC(C)=O)c1)O2`, the growth was 20.6% (inactive).

`SCc1ccc(CS)cc1`: the growth is 95.9% (inactive).

For `NC(N)=N/N=C/c1ccccc1`, the growth is 93.2% (inactive).

Regarding `Nc1ccc(N(O)/C=C2\C=CC=CC2=O)cc1N`, the growth was 71.1% (inactive).

In the case of `CC1(C)C2CCC(O)(C(=O)O)C1C2` (stereo not given), the growth was 112% (inactive).
